Consider 9 compounds from PubChem BioAssay (NCI).

The panel holds about 83,000 compounds, 20% with a hit somewhere; the sample as a whole holds those more often.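 The test compound was applied at a single concentration to cells in 96-well plates for 48 hours, and percent growth was recorded.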 Values without a mark were called inactive. Calls of active or inactive are those of the source. The calls were made as follows: active = growth percent below 10; inactive = the rest.

Among the test systems are SR leukemia; RPMI-8226 leukemia; OVCAR-8 ovarian; OVCAR-5 ovarian; OVCAR-4 ovarian; SK-OV-3 ovarian; IGROV1 ovarian; HS 578T breast; NCI/ADR-RES ovarian; T-47D breast; BT-549 breast; MDA-MB-435 melanoma; SW-620 colon; MCF7 breast; HCT-116 colon; HCC-2998 colon; KM12 colon.
Holding throughout (experiment): NCI-60 one-dose screen, 48 h (100 = growth as untreated, 0 = no growth, -100 = all killed)
Common to all, as to conditions: 10 µM unless noted

`O=C1Nc2cc(OC(F)(F)F)ccc2Oc2ccc(-c3ccnc(N4CCNCC4)c3)cc21`: the growth is -44% (active) in the test on SR leukemia; -50.9% (active) in the test with RPMI-8226 leukemia; 20.9% with OVCAR-8 ovarian; 14.7% with OVCAR-5 ovarian; 48% with OVCAR-4 ovarian; 20.5% with SK-OV-3 ovarian. Moreover, the growth in the test on IGROV1 ovarian was -1.58% (active); in the test on HS 578T breast, 2.5% (active); in the test with NCI/ADR-RES ovarian, 5.35% (active); with T-47D breast, -61.9% (active); with BT-549 breast, -4.26% (active); with MDA-MB-435 melanoma, -95.7% (active). Moreover, the growth with SW-620 colon was -91.8% (active); in the test on MCF7 breast, -55.7% (active); with HCT-116 colon, -91.4% (active); in the test on HCC-2998 colon, -76.8% (active); with KM12 colon, -10.6% (active).
Turning to `CCN(CC)CCN1C(=O)c2c(c3c4cccnc4[nH]c3c3ccc4ccccc4c23)C1=O`, the growth in the test on SR leukemia was 3.65% (active); in the test with RPMI-8226 leukemia, 73.1%; with OVCAR-8 ovarian it was 62.3%; with OVCAR-5 ovarian, 111%; with OVCAR-4 ovarian, 102%; in the test on SK-OV-3 ovarian, 64.4%. The growth in the test with IGROV1 ovarian was 55%; in the test with HS 578T breast, 109%; in the test with NCI/ADR-RES ovarian it was 55.5%; with T-47D breast it was 66%; in the test on BT-549 breast, 85.8%; in the test with MDA-MB-435 melanoma, 87.6%. The growth in the test on SW-620 colon is 53.4%; in the test with MCF7 breast it was 17.4%; in the test with HCT-116 colon, 63.1%; in the test with HCC-2998 colon, 77.8%; in the test on KM12 colon, 81.8%.
With `Cc1cn(-c2cc(NC(=O)c3cncc(C#Cc4cnc5ccc(O[C@H]6CCOC6)nn45)c3)cc(C(F)(F)F)c2)cn1`, the growth with SR leukemia is 47.8%; in the test with RPMI-8226 leukemia, 85.4%; in the test on OVCAR-8 ovarian it was 92.6%; with OVCAR-5 ovarian, 80.3%; in the test on OVCAR-4 ovarian, 90.1%; with SK-OV-3 ovarian, 119%. In addition, the growth in the test on IGROV1 ovarian is 65.3%; in the test with HS 578T breast, 73.7%; in the test on NCI/ADR-RES ovarian, 101%; in the test with T-47D breast, 98.2%; in the test on BT-549 breast, 181%; in the test on MDA-MB-435 melanoma, 76.5%. For the same compound, the growth in the test on SW-620 colon was 58.9%; in the test on MCF7 breast it was 44.6%; in the test with HCT-116 colon, 44.2%; in the test on HCC-2998 colon, 84.7%; in the test on KM12 colon, 21.9%.
As to `N#C/C(=C\c1ccc2ccccc2c1)C(=O)Nc1sc2c(c1C#N)CCC2`, the growth in the test with SR leukemia was 90.9%; with RPMI-8226 leukemia, 105%; in the test with OVCAR-8 ovarian, 100%; with OVCAR-5 ovarian it was 111%; in the test on OVCAR-4 ovarian, 105%; in the test with SK-OV-3 ovarian, 99.8%. The growth with IGROV1 ovarian is 107%; with HS 578T breast, 104%; with NCI/ADR-RES ovarian it was 103%; with T-47D breast, 87.5%; in the test on BT-549 breast, 94.6%; in the test on MDA-MB-435 melanoma, 107%. In addition, the growth in the test with SW-620 colon is 111%; in the test on MCF7 breast it was 94.8%; in the test with HCT-116 colon, 106%; in the test with HCC-2998 colon, 113%; in the test on KM12 colon it was 101%.
`C=CCn1c(SCC(=O)Nc2ccc(OC)cc2)nnc1-c1ccc(Cl)cc1`: the growth in the test on SR leukemia was 74.3%; with RPMI-8226 leukemia it was 105%; in the test with OVCAR-8 ovarian it was 98%; in the test on OVCAR-5 ovarian, 93.9%; with OVCAR-4 ovarian it was 99.7%; in the test with SK-OV-3 ovarian it was 101%. The growth with IGROV1 ovarian is 89.8%; in the test on HS 578T breast, 92.2%; in the test with NCI/ADR-RES ovarian, 83.6%; in the test on T-47D breast, 95.5%; in the test on BT-549 breast it was 106%; in the test on SW-620 colon it was 99.1%. The growth is 94.9% with MCF7 breast, 91.2% with HCT-116 colon, 99.6% in the test on HCC-2998 colon and 92.4% in the test on KM12 colon.
Consider `Cc1csc(Nc2cccc(Nc3nc(C)cs3)c2)n1`, for which the growth in the test on SR leukemia is 63.9%; with RPMI-8226 leukemia, 62.3%; with OVCAR-8 ovarian, 82.7%; in the test on OVCAR-5 ovarian it was 92%; in the test on OVCAR-4 ovarian it was 66.8%; in the test with SK-OV-3 ovarian, 98.7%. In addition, the growth in the test on IGROV1 ovarian is 76.6%; in the test with HS 578T breast it was 85.3%; in the test on T-47D breast it was 36.1%; with BT-549 breast, 73.7%; in the test with MDA-MB-435 melanoma, 82.1%; in the test with SW-620 colon, 88.6%. Besides, the growth with MCF7 breast was 73.3%; in the test on HCT-116 colon it was 56.5%; in the test with HCC-2998 colon, 90.3%; with KM12 colon it was 87.8%.
As to `COc1cc(OC)c(S(N)(=O)=O)cc1C(=O)/C=C/c1ccccc1`, the growth in the test on SR leukemia is 8.18% (active); in the test with RPMI-8226 leukemia, 18.5%; in the test with OVCAR-8 ovarian it was 65.3%; in the test with OVCAR-5 ovarian, 27.1%; with OVCAR-4 ovarian, 77.7%; with SK-OV-3 ovarian, 81.1%. Further, the growth in the test with IGROV1 ovarian is 25.7%; in the test with HS 578T breast it was 26.5%; with NCI/ADR-RES ovarian, 48.3%; in the test with T-47D breast, 13.6%; in the test on BT-549 breast, 16.7%; in the test on SW-620 colon, 3.85% (active). In addition, the growth was 10.9% with MCF7 breast, 11.7% in the test with HCT-116 colon, 22.3% with HCC-2998 colon and 3.96% (active) in the test on KM12 colon.
`CNC(=O)c1cc(Oc2ccc3nc(NC(=O)c4cccc(C(F)(F)F)c4)sc3c2)ccn1`: the growth with SR leukemia is 111%; with RPMI-8226 leukemia it was 112%; with OVCAR-8 ovarian, 106%; in the test with OVCAR-5 ovarian, 97.7%; in the test with OVCAR-4 ovarian, 101%; in the test with SK-OV-3 ovarian, 111%. In addition, the growth in the test with IGROV1 ovarian was 107%; in the test with HS 578T breast it was 102%; in the test with T-47D breast, 96.9%; in the test with BT-549 breast, 105%; in the test with MDA-MB-435 melanoma it was 95.1%; in the test with SW-620 colon, 105%. Besides, the growth in the test with MCF7 breast is 85.6%; in the test with HCT-116 colon it was 94.1%; with HCC-2998 colon, 109%; in the test with KM12 colon, 102%.
For `C#CCOc1ccc(/C=N/Nc2nc(-c3cc4cc(Br)cc(Br)c4oc3=O)cs2)cc1`, the growth in the test on SR leukemia was 71%; with RPMI-8226 leukemia, 97.1%; in the test with OVCAR-8 ovarian, 100%; in the test with OVCAR-5 ovarian, 102%; in the test on OVCAR-4 ovarian it was 83.1%; in the test on SK-OV-3 ovarian it was 104%. Also, the growth is 98.9% with IGROV1 ovarian; 91.3% with HS 578T breast; 94.9% with NCI/ADR-RES ovarian; 88.6% in the test on T-47D breast; 91.8% in the test with MDA-MB-435 melanoma; 104% in the test with SW-620 colon. Further, the growth is 65.9% with MCF7 breast, 91.8% with HCT-116 colon, 108% in the test with HCC-2998 colon and 88% with KM12 colon.
